# Screening results: PubChem, National Center for Advancing Translational Sciences (NCATS)
# A selection: hits, their analogues and other compounds. The true share with any hit is near 6.5%.
# MARV entry inh = blocks Marburg virus binding to or entry into cells | Marburg virus pseudotyped entry inhibition, cell reporter | Potency, µM (titrated, usually from 37.8 µM), for inactives: top-dose activity change, negative = inhibition, most hits filed as inhibitors | 300,000 compounds, 1.8% hits; calls by dose curve; tested in HEK293 cells; further: potency means the concentration at half of the fitted maximal effect
# LASV entry inh = blocks Lassa virus binding to or entry into cells; Lassa virus pseudotype entry inhibition, cell reporter; 300,000 compounds, 1.2% hits; Potency, µM (series often up to 37.9 µM), without a hit: top-dose activity change, negative = inhibition, usual class: inhibitors; AID 540256; calls by dose curve; tested in HEK293 cells; further: potency means the concentration at half of the fitted maximal effect; nearly all actives have a fitted effect of over 50% in size
# FMDV antiviral = antivirals against foot and mouth disease virus | 410,000 compounds, 1.2% hits | FMDV antiviral cell-based qHTS | Potency, µM (top dose mostly 57.9 µM), for inactives: at the highest dose activity change, negative = inhibition, hits mostly inhibitors; calls by dose curve; tested in HEK293T cells; further: read-out not given here; potency means the concentration at half of the fitted maximal effect; nearly all actives have a fitted effect of over 45% in size
# HCMV antiviral = human cytomegalovirus inhibition. activity change, negative = inhibition, % at 57.5 µM. 410,000 compounds, 4.5% hits. HFF cells, HCMV-luciferase reporter, 72 h; stronger effect = lower value; in the data active means activity change below about -60%; inconclusive means no clear call, values can overlap the other calls; inactive means above about -39%
#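 Luciferase read-out from HCMV-luciferase-infected HFFs (MOI 1 PFU/cell) 72 h post infection at 37C; compounds added after 16 h cell attachment; activity normalized between buffer-only basal and Salinomycin (10uM) inhibitor controls.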
# VACV Venus inh = inhibitors of vaccinia virus (Venus reporter) | Vaccinia virus Venus reporter expression, fluorescence | Potency, µM (doses to about 36.5 µM), inactives show top-dose activity change, negative = inhibition, most hits filed as inhibitors | 330,000 compounds, 0.46% hits; calls by dose curve; tested in A549 cells; further: potency means the concentration at half of the fitted maximal effect; nearly all actives have a fitted effect of over 30% in size
# Vaccinia mCherry = inhibitors of vaccinia virus infection (mCherry reporter signal). Vaccinia virus mCherry reporter infection, fluorescence. Potency, µM (highest dose often 36.5 µM), for inactives: at the top dose activity change, negative = inhibition, usual class: inhibitors. 310,000 compounds, 0.63% hits. AID 720579; calls by dose curve; tested in A549 cells; further: potency means the concentration at half of the fitted maximal effect; nearly all actives have a fitted effect of over 35% in size
# * hit, by the source's call; i = inactive; ? = inconclusive; / = no result shown; [ ] = another dose, or the depositor's remark. On the % scale 0 is the no-effect control and ±100 the full control effect.
SMILES,MARV entry inh,LASV entry inh,FMDV antiviral,HCMV antiviral,VACV Venus inh,Vaccinia mCherry
COc1cccc(/C=N/NC(=O)c2cc3c(OC)cccc3[nH]2)c1O,?,-5%,-9%,-75*,?,?
Cc1cc(=O)n(CC(=O)N2CCCc3ccccc32)c2c1c(C)nn2-c1cccc(F)c1,/,?,-17%,-4,-17%,-23%
COc1ccc(N2C(=O)NC3CC2(C)Oc2ccccc23)cc1OC (stereo not drawn),-22%,?,-12%,-62*,?,/
O=C(NCc1cccc(F)c1)c1cccc(OC2CCN(C(=O)C3CC3)CC2)c1,?,-29%,28µM*,?,?,-8%
O=C(O)CNC(=O)[C@@H](CS)Cc1ccccc1,4%,/,/,/,/,/
COc1c2ccccc2c(OC)c2ccccc12,4%[46.1 µM],15%[46.1 µM],26%,-64*,-8%,-17%
CCCCn1c(SCc2nc3ccccc3s2)nc2cc(S(N)(=O)=O)ccc21,1.8µM*,?,-22%,35,?,-23%
C[C@@H]1CC[C@H]2C(=O)N(Cc3ccccc3)C[C@H](O)CN2[C@H]1c1ccc(Br)cc1,-24%[14.2 µM],/,/,/,/,/
C/C(=N\NC(=S)Nc1cccc(C)c1)c1ccccc1,-24%,?,19%,1,-24%,-25%
COc1ccc(OC)c(C(=O)CN2C(=O)NC(C)(c3ccccc3)C2=O)c1 (stereo not drawn),?,-24%,-12%,-61*,-23%,-27%
COc1ccc(Cl)cc1NCc1nnc2n1CCCCC2,/,13%[46.1 µM],6%,4,-1%,-4%
COc1ccc(CCN(C)Cc2ccc(OC)c(OCc3ccccc3)c2)cc1OC,18µM*,-1%,-24%,51,/,/
CC1CCN(S(=O)(=O)c2ccc3c(ccc(=O)n3CC(=O)Nc3ccc(C(C)C)cc3)c2)CC1,/,-38%[46.1 µM],-10%,20,-16%,-29%
COc1cc2c(cc1OC)C(c1cc3cc(OC)c(OC)cc3[nH]c1=O)N(C(=O)C1CC1)CC2 (stereo not drawn),13µM*,26µM*,-4%,53,/,/
CC1=NN(c2nc(-c3ccc(C)cc3)cs2)C(=O)C1N=Nc1cccc(O)c1 (stereo not drawn),?,3%,-27%,-25,8%,-5%
CCCCn1c(N)c(N(CCOC)C(=O)CSCc2ccccc2C)c(=O)[nH]c1=O,13%,3%,-7%,-97*,-13%,i
Cc1ccc(C)c(N(C(=O)c2nsc(Cl)c2Cl)C(C(=O)NC2CCCC2)c2ccc(O)cc2)c1 (stereo not drawn),?,?,-7%,-31,?,?
O=C(CNC(=O)C1CC1)Nc1ccc(F)c(F)c1F,3%[46.1 µM],29%[46.1 µM],10%,44,-5%,-1%
C#CCn1cc(/C=C2\NC(=O)NC2=O)c2ccccc21,?,-6%[46.1 µM],-4%,-4,-20%,4.5µM*
Cc1ccc(NC(=O)Cn2c(=O)n(CCc3ccccc3)c(=O)c3c4c(sc32)CCCC4)cc1C,15%[46.1 µM],27%[46.1 µM],-2%,7,-8%,-3%
CC(NC(=O)CN1C(=O)NC(Cc2ccccc2)(Cc2ccccc2)C1=O)C12CC3CC(CC(C3)C1)C2 (stereo not drawn),?,?,-4%,23,?,10µM*
Cc1ccc(NS(=O)(=O)c2ccc(C(=O)NC3CCN(Cc4ccccc4)CC3)cc2)cc1,?,11µM*,?,-92*,?,?
Cc1ccc(NC(=O)CCn2c(=O)c3cccn3c3ccccc32)c(Cl)c1,/,?,-11%,2,-6%,0%
Cc1ccc(-n2c(=O)c3oc4ccccc4c3n(Cc3ccccc3F)c2=O)cc1C,/,7%[46.1 µM],6%,34,-3%,-9%
CCS(=O)(=O)c1ncc(N(Cc2ccccc2)Cc2ccco2)c(C(=O)Nc2cccc(Cl)c2C)n1,?,-10%[46.1 µM],3%,-30,-10%,-11%
SMILES,MARV entry inh,LASV entry inh,FMDV antiviral,HCMV antiviral,VACV Venus inh,Vaccinia mCherry
COc1cccc(/C=N/n2c(N)c(S(=O)(=O)c3cccs3)c3nc4ccccc4nc32)c1OC,-24%,-30%,17%,-81*,/,/
CCn1c2ccccc2c2cc(/C=N/NC(=O)c3ccccc3)ccc21,12µM*,?,-17%,-21,/,/
O=C(C[n+]1cccc(Br)c1)c1cc(Cl)ccc1Cl,/,/,/,/,-7%,-12%
C=C(C#CCCO)CCN1C=C(C(=O)OCC)C(c2ccccc2)NC1=O (stereo not drawn),2%[14.2 µM],?,/,/,/,/
O=C1C(Cl)=C(Nc2ccccc2)C(=O)c2ccccc21,?,?,40µM*,0,-1%,i
COc1ccccc1N(CC(=O)N1CCCCCC1)S(=O)(=O)c1ccc(C)cc1,?,-21%,71%,-25,-11%,-11%
CCOC(=O)C1=C[C@@H](C2CCCCC2)N(S(=O)(=O)c2ccc([N+](=O)[O-])cc2)[C@H]1c1ccccc1,/,/,?,-77*,-1%,13%
O=C(NCCCN1CCOCC1)C(=O)N/N=C/c1c2ccccc2cc2ccccc12,?,?,-16%,-93*,?,?
COc1ccc(Cl)cc1NC(=O)Nc1cnccn1,/,/,-16%,-85*,/,/
C[n+]1c2cc(N)ccc2cc2ccc(N)cc21 (tested in a mixture with another compound),/,/,-7%,/,?,/
O=C(c1ccncc1)N1CCN(c2cc(-c3ccccc3)nc3cc(-c4cccc(Cl)c4)nn23)CC1,/,/,28µM*,6,?,?
Cc1oc(-c2ccc(C(=O)Nc3cccc(C(F)(F)F)c3)cc2)nc1CSc1ccccc1,/,-15%[46.1 µM],?,-98*,?,?
COc1ccc2c(c1)[C@@]1(OCCC=C[C@@H]1C)C(=O)N2CC=C(C)CCC=C(C)C,-10%[14.2 µM],/,/,/,/,/
COc1ccc(-c2cc(C(C)=O)c(C)n2CCC(=O)NC2CCCCC2)cc1,/,5%[46.1 µM],12%,0,-6%,-15%
COc1ccccc1CNC(=O)C1CCN(S(=O)(=O)c2cccc3nonc23)CC1,0%[46.1 µM],?,-4%,-19,-17%,-7%
CCOC(=O)c1c(S(=O)(=O)NCC(=O)Nc2cccc(SC)c2)c(C)n(C)c1C,/,-11%[46.1 µM],12%,-8,-3%,-12%
CCOc1ccc(CCNC(=O)CS(=O)(=O)Cc2nc(-c3ccc(OC)cc3)oc2C)cc1,-5%[46.1 µM],-25%[46.1 µM],-14%,-21,-18%,-28%
CCN(CC)c1ccc(C=Nc2cccc(S(=O)(=O)N3CCOCC3)c2)c(O)c1,9%,13%,6%,6,-17%,-19%
Cc1cc2cc(CNC(=S)NC3CCCCC3)ccc2[nH]1,-14%,?,11%,-63*,/,/
CN1CCN(C(=O)N2c3ccccc3C=Cc3ccccc32)CC1,10µM*,?,22%,-2,-16%,-1%
COc1cccc(OC)c1C(=O)Nc1cc(C)nn1-c1nc2ccccc2[nH]1,?,11µM*,-25%,7,1%,-14%
COc1cccc(NC(=O)N(Cc2c[nH]c3ccccc23)C2CCCCC2)c1,?,-16%[46.1 µM],13%,40,-8%,-9%
Cc1ccc(NS(=O)(=O)c2ccc(-c3cc(C)no3)cc2)c(C)c1,/,?,-27%,-65*,-28%,-23%
